Screens as filed in PubChem BioAssay.
HTR5A ag ctr = counter-screen for OPRM1-OPRD1 agonists: human HTR5A agonism. P47898. HTR5A agonist assay, luminescence, cell-based. activation, % at 9.3 µM. 340,000 tested, 0.61% active. AID 504692; in the data active means activation mostly above about 9.5%, no sharp cut-off; inactive means mostly below about 7.6%;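 further: 0% = cells with vehicle only and 100% = reference agonist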
Target sequence (P47898 whole entry, looked up): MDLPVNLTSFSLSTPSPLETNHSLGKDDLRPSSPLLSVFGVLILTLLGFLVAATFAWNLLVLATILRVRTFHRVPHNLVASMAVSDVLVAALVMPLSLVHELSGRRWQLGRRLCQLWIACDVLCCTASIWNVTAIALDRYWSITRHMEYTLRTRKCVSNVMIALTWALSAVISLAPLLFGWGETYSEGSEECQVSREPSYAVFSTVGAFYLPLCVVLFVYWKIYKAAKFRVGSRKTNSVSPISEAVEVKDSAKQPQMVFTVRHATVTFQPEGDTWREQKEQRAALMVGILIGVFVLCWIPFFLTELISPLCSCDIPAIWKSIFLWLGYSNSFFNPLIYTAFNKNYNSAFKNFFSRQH
m5-HT2A agonist = activates the mouse 5-HT2A serotonin receptor. activation, % at 7.6 µM. P35363. 360,000 tested, 0.66% active. CHO-K1 mHTR2A beta-arrestin complementation, luminescence; percent of 30 µM serotonin response. AID 624169;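 active means activation above a run cutoff, the mean activation of all tested compounds plus 3 SD, cut at about 14% in these data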;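 further: 0% = plate median of compound wells and 100% = 30 µM serotonin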
HTR5A inv ctr = HTR5A inverse agonism, opioid heterodimer counter-screen; AID 504634; 340,000 tested, 0.083% active; HTR5A cell line, luminescence; inhibition, % at 9.3 µM; P47898; in the data active means inhibition mostly above about 23%, no sharp cut-off; inactive means mostly below about 18%;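 further: 0% = cells with DMSO and 100% = no-cell wells with DMSO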
OPRM1-OPRD1 inv = mu-delta opioid heterodimer inverse agonism; cell-based MOR-DOR heterodimer luminescence; AID 504357; inhibition, % at 9.3 µM; 340,000 tested, 0.21% active; P35372+P41143; in the data active means inhibition above about 22%, passing the limit was not always enough;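 further: 0% = cells with DMSO and 100% = wells without cells with DMSO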
MOR-DOR ag = OPRM1-OPRD1 heterodimerization agonism; activation, % at 9.3 µM; cells, luminescence; AID 504326; 340,000 tested, 0.3% active;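 further: 0% = vehicle-treated cells and 100% = reference agonist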
OPRM1-D1 ag cf = confirmation of human OPRM1-OPRD1 heterodimerization agonists | activation, % at 9.3 µM | shares compounds with MOR-DOR ag | cells, MOR-DOR heterodimerization, luminescence complementation | 830 tested, 45% active;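 further: 0% = vehicle-treated cells and 100% = reference agonist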
HTR5A ag counter = HTR5A agonism, opioid heterodimer counter-screen | 830 tested, 8% active | HTR5A agonist counterscreen, cell luminescence | shares compounds with MOR-DOR ag | AID 504905 | activation, % at 9.3 µM; in the data active means activation above about 17%;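 further: 0% = vehicle-treated cells and 100% = reference agonist response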
Active calls of the source: *; i = inactive; . = no result shown. A selection: hits, their analogues and other compounds. The true share with any hit is near 1.6%. Unless noted, no stated cut-off is given here; in the data, active means activation above about 18%; inactive means the rest.

SMILES	HTR5A ag ctr	m5-HT2A agonist	HTR5A inv ctr	OPRM1-OPRD1 inv	MOR-DOR ag	OPRM1-D1 ag cf	HTR5A ag counter
Cc1ccc(C)c(-n2cc(CNC(C)Cn3cncn3)c(-c3ccccc3)n2)c1 (stereo not drawn)	-6.9	-2.2	-12.8	-201.0	39.5*	36.3*	2.7
Cn1c(SCC(=O)c2ccc3c(c2)NC(=O)CO3)nc2ccccc21	7.1	-2.4	6.1	-204.7	38.1*	25.2*	6.9
COC(=O)c1sc2nc3c(cc2c1N)C(=O)CC(C)(C)C3	-1.9	7.2	4.5	-4.2	0.7	.	.
COc1ccc(CN2CCNC(=O)C2CC(=O)NCCCn2cccn2)c(OC)c1 (stereo not drawn)	0.3	-3.0	-34.7	16.2	-2.6	.	.
O=C(CSc1nc(N2CCOCC2)nc(N2CCOCC2)n1)Nc1ccc(Cl)cc1Cl	2.8	-8.9	20.5	2.9	-0.9	.	.
CCc1ccc(OCc2n[nH]c(=S)n2C(C)CCCC(C)C)cc1 (stereo not drawn)	1.7	0.4	-4.7	-91.2	19.8*	6.8	18.1*
CCOc1ccc(C(=O)NNC(=O)CCNC(=O)c2ccco2)cc1OC	-6.8	-3.4	16.6	-2.6	0.5	.	.
CCN(CC)c1ccc(/C=N/NC(=S)NCc2ccc(OC)cc2)cc1	-0.9	2.4	15.9	16.3	-3.3	.	.
COc1ccc(-c2nn(-c3ccccc3C)cc2CNC(C)c2cn(C)nc2C)cc1F (stereo not drawn)	0.4	7.0	19.8	i	163.1*	23.1*	15.9
CC(C(=O)NC1CCCCC1)N1CCN(C)CC1 (stereo not drawn)	9.8	0.6	-38.0	-0.7	0.1	.	.
CC(C)C1Oc2ccccc2N(CC(=O)NC2CCCCC2)C1=O (stereo not drawn)	2.8	-0.9	-1.8	-7.1	1.0	.	.
COc1ccc(C(CNC(=O)CSc2ccccc2C)N(C)C)cc1 (stereo not drawn)	4.1	-1.1	-11.5	i	115.2*	112.1*	0.2
Cc1ccc(C)c(NC(=S)NC(NC(=O)Cc2cccc3ccccc23)C(Cl)(Cl)Cl)c1 (stereo not drawn)	2.5	2.6	8.8	-155.7	26.6*	4.3	3.7
CCOc1ccc(-c2c(C(=O)N/N=C/c3cccc(Br)c3)nnn2-c2nonc2N)cc1	2.2	-1.1	-8.3	-13.3	2.6	.	.
COc1ccc(-c2nc(CN3CCC(C(=O)NCC4CCCO4)CC3)c(C)o2)cc1OC (stereo not drawn)	2.0	0.6	-9.4	-149.1	30.0*	23.5*	3.3
O=C(Nc1ccc(F)cc1)Nc1ccc2ccccc2n1	3.5	2.9	-12.5	-18.7	4.2	.	.
O=C(NCc1cc(Cl)cc(Cl)c1)c1ccc2sc([C@@H]3O[C@H](CO)[C@H](O)[C@H](O)[C@H]3O)nc2c1	.	-3.5	.	.	.	.	.
CCn1c(/C=C/c2c(C)[nH]c3ccccc23)nc2ccccc2c1=O	-1.6	1.9	-1.0	-146.3	27.4*	0.9	-1.0
N#Cc1ccc(-c2nc3ccc(Cl)cn3c2Cc2ccccc2)cc1	.	-0.8	.	.	.	.	.
N/C(=N/OC(=O)c1cccc([N+](=O)[O-])c1)c1cccc([N+](=O)[O-])c1	3.6	8.0	-9.6	-46.6	9.7	.	.
O=C(COC(=O)c1cn(-c2ccccc2)nc1-c1ccc(F)cc1)Nc1ncc(Cl)cc1Cl	4.4	4.9	-1.3	-1.9	0.4	.	.
CCCCCCCC(=O)NNC(=O)CCC(=O)O	4.6	-4.4	-23.6	0.9	-0.2	.	.
CC1(C)CC(=O)C(C(O)c2cccc([N+](=O)[O-])c2)C(C)(C)N1 (stereo not drawn)	3.5	3.7	-13.1	3.9	-0.8	.	.
Cc1ccc(C)c(CN2C(=O)c3ccccc3S(=O)c3ccc(C(=O)N4CCN(c5ccccn5)CC4)cc32)c1 (stereo not drawn)	0.9	-5.9	-29.2	-126.5	27.1*	13.8	7.3
COc1ccc(C(CNC(=O)/C=C/c2c(Cl)nc3ccccn23)N(C)C)cc1 (stereo not drawn)	-0.7	-2.8	1.8	-298.4	62.9*	66.0*	0.3
CCOC(=O)C1(Cc2ccccc2)CCN(Cc2cccn2-c2cccnc2)CC1	0.1	4.4	-0.4	-217.7	41.1*	54.9*	-2.1
